Measurements: PubChem BioAssay AID687016 (The Scripps Research Institute Molecular Screening Center, 2013)
About 2,800 (0.76%) of roughly 370,000 compounds were called active. What follows is part of a selection rich in actives, with near analogues and random picks from the rest. Unmarked numbers belong to inactive results. Rule as the data show it: active = inhibition above about 21%; inactive = the rest.

The compounds below were run against E3 ubiquitin-protein ligase UHRF1 (Homo sapiens) (UniProt Q96T88) (assay: UHRF1 methylated DNA binding inhibitors, primary screen, counter-screen for MBD2 inhibitor project, biochemical, TR-FRET, human UHRF1, single concentration (AID 687016;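 also: UHRF1 SRA domain binding a hemimethylated CpG hairpin DNA probe; 0% = median of test compound wells and 100% = reference inhibitor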)). Conditions: UHRF1 binding to methylated oligo, at 4.4 µM, active compounds read high.
Sequence of E3 ubiquitin-protein ligase UHRF1 (Homo sapiens) (Q96T88 whole entry, looked up, the tested form may be a part): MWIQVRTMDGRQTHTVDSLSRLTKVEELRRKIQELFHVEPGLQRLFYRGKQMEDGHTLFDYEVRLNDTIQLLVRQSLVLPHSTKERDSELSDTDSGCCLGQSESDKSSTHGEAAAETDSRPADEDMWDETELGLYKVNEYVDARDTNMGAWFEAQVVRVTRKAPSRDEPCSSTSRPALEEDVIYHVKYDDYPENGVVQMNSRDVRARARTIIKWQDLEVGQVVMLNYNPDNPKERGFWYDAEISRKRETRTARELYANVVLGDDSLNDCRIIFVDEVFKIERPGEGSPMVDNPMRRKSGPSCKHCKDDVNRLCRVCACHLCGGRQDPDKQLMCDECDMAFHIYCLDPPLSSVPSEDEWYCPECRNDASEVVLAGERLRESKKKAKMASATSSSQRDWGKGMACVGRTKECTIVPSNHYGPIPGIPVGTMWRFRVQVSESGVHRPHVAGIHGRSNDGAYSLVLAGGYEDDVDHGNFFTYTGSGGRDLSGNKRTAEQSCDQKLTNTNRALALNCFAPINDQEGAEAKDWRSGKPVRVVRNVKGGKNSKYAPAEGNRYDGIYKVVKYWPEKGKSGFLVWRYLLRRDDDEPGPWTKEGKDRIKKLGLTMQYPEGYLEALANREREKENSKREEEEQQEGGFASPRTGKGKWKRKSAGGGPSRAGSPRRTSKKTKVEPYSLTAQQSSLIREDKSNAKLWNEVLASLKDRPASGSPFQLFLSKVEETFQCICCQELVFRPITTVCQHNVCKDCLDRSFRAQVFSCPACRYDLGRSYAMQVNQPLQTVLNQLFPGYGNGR

Compound	inhibition
Cc1ccccc1CS(=O)(=O)Cc1ccc(C(=O)Nc2ccc(Cl)cc2)o1	0.04%
COc1ccc(C(=O)CSc2nnc(-c3cnccn3)n2-c2ccc(C)cc2)cc1	0.05%
CC(=O)OC12CCCN(C1)/C(=C/c1ccncc1)C2 (centres undefined)	3.27%
CCN1CCN(C(=O)N[C@@H](C(=O)N[C@@H]2C(=O)N3C(C(=O)O)=C(CSc4nnnn4C)CS[C@H]23)c2ccc(O)cc2)C(=O)C1=O	-2.2%
COC(=O)c1ccc2nc(C3CCCCC3)c(Cc3cccc(F)c3)n2c1	27.9% (active)
CCOC(=O)C1(Cc2ccccc2)CCN(Cc2cn(C(C)=O)c3ccccc23)CC1	-2.91%
CCC(CO)Nc1cccc2c1S(=O)(=O)N(Cc1cn(Cc3ccccc3C(F)(F)F)nn1)Cc1ccccc1O2 (centres undefined)	2.09%
Nc1ccc2nc3c(=O)[nH]c(=S)[nH]c3nc2c1	29.6% (active)
Cc1ccc(-c2nc(C3CCCN(S(=O)(=O)c4ccc(Br)s4)C3)no2)cc1 (centres undefined)	1.59%
O=C(C1CCN(S(=O)(=O)c2ccccc2)CC1)N1CCN(C2CCCCC2)CC1	-0.54%
O=S1(=O)c2ccc(Br)cc2OC[C@H](Cc2ccccc2)N1Cc1cn(Cc2ccccc2)nn1	1.7%
CCc1ccc(NC(=O)C(C)OC(=O)/C=C/c2cccc([N+](=O)[O-])c2)cc1 (centres undefined)	21.5% (active)
CCOC(=O)C1=C(C)NC2=C(C(=O)CC(C)(C)C2)C1c1ccc2c(c1)OCO2 (centres undefined)	3.68%
CC(C)Oc1ccc(C2NC(=O)NC2=O)cc1 (centres undefined)	25% (active)
O=C(NCc1ccc(Cl)cc1)C1CCCN(c2nc3ccccc3o2)C1 (centres undefined)	2.81%
CC(C)CNC(=O)OCc1cn(Cc2ccc(F)cc2)nn1	3.53%
COc1ccc(Cl)cc1NC(=O)COC(=O)c1ccc(Br)o1	0.18%
CCC(NC(=O)C1C2C=CC3(CN(Cc4ccccc4)C(=O)C13)O2)c1ccccc1 (centres undefined)	0.23%
COc1ccc(Cn2c(=O)oc3ccccc32)cc1	-0.71%
CN(C(=O)COC(=O)c1cc(=O)[nH]c2ccccc12)C1CCCCC1	-1.98%
COc1ccc(C(=O)N2CCC(C(=O)Nc3cccc(C)c3)CC2)cc1OC	-2.09%
O=C(Nc1c(-c2ccccc2)nc2c(Br)cc(Br)cn12)c1ccco1	1.55%
O=C(Cc1cccs1)NCc1cccc(C(F)(F)F)c1	2.41%
COC(=O)[C@H](C(C)C)N(CCc1cn(Cc2ccccc2)nn1)S(=O)(=O)c1ccc(F)cc1Br	-0.16%
CC(C)C(C#CC1CC1)N(Cc1ccc2c(c1)OCO2)C(N)=NC(=O)/C=C/c1cccc(C(F)(F)F)c1 (centres undefined)	-0.23%
CC(C)(C)C(=O)Nc1ccc(-c2cn3cccnc3n2)cc1	-3.25%
CCN(CC)C(=O)C(=O)c1cn(CC(=O)NCc2ccc3c(c2)OCO3)c2ccccc12	1.9%

Compound	inhibition
COCCNC(=O)Nc1ccc2nc(-c3ccco3)c(-c3ccco3)nc2c1	91.1% (active)
O=C(NC1CCCCN(Cc2ccc(Cl)cc2)C1=O)c1ccc(Br)cc1 (centres undefined)	-3.02%
COc1ccc(-n2c(SCC(=O)Nc3ccc4cn[nH]c4c3)nnc2-c2cccnc2)cc1	0.56%
COC(=O)c1ccc2nc(-c3ccc(F)cc3)c(Cc3ccc(C)cc3)n2c1	22.9% (active)
CCOC(=O)N1CCN(Cc2nc3c(c(=O)n(C)c(=O)n3C)n2Cc2ccccc2)CC1	1.75%
O=C(c1ccc(C(F)(F)F)cc1)N1CCC(=O)N([C@H](COCc2ccccc2)Cc2ccccc2)CC1	-0.62%
CCCn1c(C(Cc2ccccc2)NC(=O)COC)nc2ccccc21 (centres undefined)	-1.58%
Cc1cc(C)cc(NC(=O)N2CCC(N(C)CCC(C)C)CC2)c1	0.51%
COc1ccccc1C(=O)CSc1nnc(-c2ccccn2)n1-c1ccccc1	0.85%
Cc1cc(=O)[nH]c(SCC(=O)Nc2ccc(Cl)cc2C)n1	-2.56%
Cc1ccc(C(=O)Cn2cccn2)cc1	5.04%
COc1ccc(COC[C@H](CC(C)C)N2CCN(C(=O)c3cccc(C(F)(F)F)c3)CCC2=O)cc1	21.1% (active)
Cc1cccc(C(=O)Nc2c(-c3ccc(F)cc3)nc3ncccn23)c1	-2.59%
Cc1nn2c3ccccc3nc2n(C)c1=O	64.7% (active)
O=C(COC(=O)c1cccc(Cl)c1)NC(=O)NCc1ccccc1	-0.3%
CCOc1ccc(-n2c(SCC(=O)Nc3cc(C)c(NC(=O)c4ccccc4)cc3OC)nnc2-c2cccc(Cl)c2)cc1	-1.29%
COC(=O)[C@]12C[C@H](CC(=O)N3CCOCC3)C(=O)N(Cc3ccc(Cl)cc3Cl)C1=C[C@H](C(C)C)O[C@@H]2C1CC1	-0.21%
c1coc(CCNc2ncnc3ccc(-c4ccc5c(c4)OCO5)cc23)c1	-3.63%
O=C(CSc1nc2ccccc2s1)N=Nc1c(O)[nH]c2ccccc12	-3.32%
Cc1ccc(Cn2cc(COC(=O)N(C)Cc3ccccc3)nn2)cc1	-4.1%
Cc1cccc(C(=O)N2CCCC(Nc3ccc(C(C)C)cc3)C2)n1 (centres undefined)	22.3% (active)
CCCCCN1CCCCC(NC(=O)C(C)CCC)C1=O (centres undefined)	-0.32%
COc1cccc(CN(C)C(=O)CC[C@H]2O[C@@H](n3cnc4c(NC(=O)c5ccccc5)ncnc43)[C@H](O)[C@@H]2O)c1	0.17%
COC(=O)[C@]1(C#N)CC(=O)N(CC2CCCCC2)[C@@H]1c1ccccc1	5.42%
COC(=O)C1CN(Cc2cn(Cc3ccc(F)cc3)nn2)CCS(=O)(=O)N1Cc1ccc(Cl)cc1 (centres undefined)	2.82%
CC(C)(C)N(CC#CCC(O)(c1ccccc1)C1CCCC1)CCO (centres undefined)	24.7% (active)
CCN(C(=O)[C@@H](C1CC1)[C@@H](O)c1ccc2ccccc2c1)c1ccccc1	-2.68%
